Laboratory results: PubChem BioAssay (NCI)
Several values for one entry are separate records, joined by “and”; a condition that tells them apart may be missing. Identical values can stand only once. This is part of a sample that, as a whole, favours compounds with a hit. Of some 83,000 tested, about 20% had one in any assay.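 Compound tested at a single concentration for 48 hours in 96-well plates; a percent growth value below 10 was scored as active.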 Activity calls are given as the source filed them.

How the values were obtained:
Experiment in all cases: NCI-60 one-dose screen, 48 h (100 = growth as untreated, 0 = no growth, -100 = all killed)
SR leukemia = tested on: SR leukemia
RPMI-8226 leukemia = tested on: RPMI-8226 leukemia
OVCAR-8 ovarian = conditions: 10 µM
OVCAR-5 ovarian = tested on: OVCAR-5 ovarian
OVCAR-4 ovarian = tested on: OVCAR-4 ovarian
SK-OV-3 ovarian = tested on: SK-OV-3 ovarian
IGROV1 ovarian = tested on: IGROV1 ovarian
OVCAR-3 ovarian = tested on: OVCAR-3 ovarian
HS 578T breast = tested on: HS 578T breast
NCI/ADR-RES ovarian = tested on: NCI/ADR-RES ovarian

Measured: growth

CC[C@@]1(O)C(=O)OCc2c1cc1n(c2=O)Cc2cc3c(CN(C)C)c(O)ccc3nc2-1
active: SR leukemia; 10 µM -5.49% | RPMI-8226 leukemia; 10 µM -28.3% | OVCAR-8 ovarian 3.57% | OVCAR-3 ovarian; 10 µM -21.7% and -9.74%
8.58% (active) and 13.8% (inactive): OVCAR-5 ovarian; 10 µM
inactive: OVCAR-4 ovarian; 10 µM 14% | SK-OV-3 ovarian; 10 µM 10.6% and 20.4% | IGROV1 ovarian; 10 µM 15.3% | HS 578T breast; 10 µM 28.5%
13.9% (inactive) and 5.76% (active): NCI/ADR-RES ovarian; 10 µM

CC/C(=C(\c1ccccc1)c1ccc(OCCN(C)C)cc1)c1ccccc1
active: SR leukemia; 10 µM -18.9% | SR leukemia; 12.5 µM -27.2% | RPMI-8226 leukemia; 10 µM -28.3% | RPMI-8226 leukemia; 12.5 µM -38.1% | OVCAR-5 ovarian; 12.5 µM -83.1% | OVCAR-4 ovarian; 12.5 µM 2.45% | IGROV1 ovarian; 12.5 µM -20.4% | OVCAR-3 ovarian; 12.5 µM -6.16% | HS 578T breast; 12.5 µM -70.9% | NCI/ADR-RES ovarian; 12.5 µM -41.2%
inactive: OVCAR-8 ovarian 60.5% | OVCAR-4 ovarian; 10 µM 46.3% | SK-OV-3 ovarian; 10 µM 76.8% | SK-OV-3 ovarian; 12.5 µM 32.6% | IGROV1 ovarian; 10 µM 41.2% | OVCAR-3 ovarian; 10 µM 52.9% | HS 578T breast; 10 µM 60.5% | NCI/ADR-RES ovarian; 10 µM 43.2%

CN(Cc1cnc2nc(N)nc(N)c2n1)c1ccc(C(=O)N[C@@H](CCC(=O)O)C(=O)O)cc1
inactive: SR leukemia; 2.5 µM 32% | SR leukemia; 10 µM 26.8% | RPMI-8226 leukemia; 2.5 µM 33.9% | RPMI-8226 leukemia; 10 µM 41.7% | OVCAR-5 ovarian; 2.5 µM 41.1% | OVCAR-5 ovarian; 10 µM 27.2% | OVCAR-4 ovarian; 2.5 µM 93.4% | OVCAR-4 ovarian; 10 µM 105% | SK-OV-3 ovarian; 2.5 µM 75% | SK-OV-3 ovarian; 10 µM 56.2% | IGROV1 ovarian; 2.5 µM 38.7% | IGROV1 ovarian; 10 µM 21% | OVCAR-3 ovarian; 2.5 µM 54.2% | OVCAR-3 ovarian; 10 µM 47.8% | HS 578T breast; 2.5 µM 27.4% | NCI/ADR-RES ovarian; 2.5 µM 29%
active: NCI/ADR-RES ovarian; 10 µM 7.09%

COc1ccc2sc3cccc(NCCN(C)C)c3c(=O)c2c1
64.7% (inactive) and -8.94% (active): OVCAR-4 ovarian; 10 µM
active: SR leukemia; 10 µM -31.7%
inactive: OVCAR-3 ovarian; 10 µM 61.6% and 22.1% | NCI/ADR-RES ovarian; 10 µM 48.5% and 14.7%
70.2% (inactive) and -6.71% (active): RPMI-8226 leukemia; 10 µM
81.2% (inactive) and 8.98% (active): HS 578T breast; 10 µM
41.2% (inactive) and -2.42% (active): IGROV1 ovarian; 10 µM
53.1% (inactive) and 9.58% (active): OVCAR-5 ovarian; 10 µM
40.9% (inactive) and 7.16% (active): OVCAR-8 ovarian
57.2% (inactive) and 3.91% (active): SK-OV-3 ovarian; 10 µM
